Source: PubChem
VP16 counter = Gal4-VP16 reporter inhibition counter-screen; Drosophila S2 Gal4-VP16 UAS-luciferase, luminescence, 20 h; AID 2546; Potency, µM (doses to about 53.6 µM), most hits filed as inhibitors; 310,000 compounds, 3.5% hits;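 note: Gal4-VP16 expression switched on by copper sulfate through the metallothionein promoter; nearly all actives have a fitted effect of over 50% in size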
RORgamma inh = blocks mouse ROR gamma transcriptional activity | Drosophila S2 Gal4-RORgamma UAS-luciferase reporter, 20 h | Potency, µM (titrated, usually from 53.6 µM), most hits filed as inhibitors | 310,000 compounds, 5.4% hits | AID 2551; note: nearly all actives have a fitted effect of over 60% in size
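Luciferase reporter read in Schneider cells carrying Gal4-RORγ (mouse) and UAS-Photinus luciferase; cells given compound 1 h before 700 uM copper sulfate induction, then incubated 20 h at ambient temperature.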
TDP1 block = blocks human tyrosyl-DNA phosphodiesterase 1; Q9NUW8; recombinant TDP1, AlphaScreen DNA substrate cleavage; Potency, µM (doses to about 130 µM), usual class: inhibitors; 350,000 compounds, 0.28% hits; AID 485290; note: nearly all actives have a fitted effect of over 40% in size
Target sequence (Q9NUW8 whole entry, looked up): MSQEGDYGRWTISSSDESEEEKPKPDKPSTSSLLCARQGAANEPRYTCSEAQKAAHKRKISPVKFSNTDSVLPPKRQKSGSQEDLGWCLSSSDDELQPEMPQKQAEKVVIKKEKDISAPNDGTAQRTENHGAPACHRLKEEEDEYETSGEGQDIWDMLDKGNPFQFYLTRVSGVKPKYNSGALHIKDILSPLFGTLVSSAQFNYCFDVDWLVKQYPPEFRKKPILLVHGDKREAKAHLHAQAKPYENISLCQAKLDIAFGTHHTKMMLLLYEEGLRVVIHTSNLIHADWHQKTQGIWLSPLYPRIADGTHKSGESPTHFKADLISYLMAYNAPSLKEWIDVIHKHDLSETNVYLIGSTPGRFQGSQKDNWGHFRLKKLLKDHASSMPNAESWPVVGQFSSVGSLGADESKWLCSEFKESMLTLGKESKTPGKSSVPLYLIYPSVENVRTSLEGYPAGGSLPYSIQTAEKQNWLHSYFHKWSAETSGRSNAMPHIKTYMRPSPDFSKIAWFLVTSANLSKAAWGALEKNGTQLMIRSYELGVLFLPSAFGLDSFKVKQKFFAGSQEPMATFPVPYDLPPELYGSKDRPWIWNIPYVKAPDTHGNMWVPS
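Recombinant human Tdp1 (E. coli-expressed, 1 nM final) preincubated with compounds 15 min at room temperature, then 5'-biotin/3'-phosphotyrosine-FITC DNA substrate (15 nM final) added for 5 min. AlphaScreen beads (10 ug/ml final) added 10 min; cleavage lowers signal.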
DT40 TDP1 no CPT = qHTS for Inhibitors of human tyrosyl-DNA phosphodiesterase 1 (TDP1): qHTS in cells in absence of CPT; AID 686978, 2013; 420,000 compounds, 15% hits; DT40 Tdp1-/- hTDP1 cells, no CPT, ATP luminescence, 48 h; Potency, µM (series often up to 46.2 µM), actives largely listed as inhibitors; note: nearly all actives have a fitted effect of over 55% in size
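A cellular qHTS used chicken DT40 cells lacking endogenous Tdp1 but carrying stably transfected human TDP1. Compounds were applied without camptothecin, and cell growth kinetics were judged by ATP-dependent luminescence after ≥48 hr.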
DT40 TDP1 CPT = DT40-hTDP1 cell growth loss with CPT; chicken DT40 Tdp1-/-;hTDP1 cells + 20 nM CPT, ATP luminescence, 48 h; Potency, µM (series often up to 46.2 µM), usual class: inhibitors; 420,000 compounds, 12% hits; AID 686979; note: nearly all actives have a fitted effect of over 55% in size
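Chicken DT40 Tdp1-/- cells stably complemented with human TDP1 were seeded at 400 cells/well in medium containing 20 nM camptothecin, exposed to pin-transferred compounds, and grown at 37 °C for at least 48 hr. Viability was read as ATP luminescence.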
Hits are given with their value; 0 = inactive; ? = inconclusive; - = no result given; ! = repeats disagree; [ ] = another dose, or the depositor's remark. Shown are actives, neighbours in structure and some others; about 19% of the full set was active somewhere. Calls come from the whole dose curve; as a rule, active = well fitted curve in the direction sought with a large enough effect; inconclusive = small, poorly fitted or top-dose-only effect, or another doubt; inactive = no such curve, though single readings can be large; an effect the other way counts as inactive or inconclusive.

SMILES	VP16 counter	RORgamma inh	TDP1 block	DT40 TDP1 no CPT	DT40 TDP1 CPT
CCOC(=O)C1CCN(Cc2cccc(Oc3ccc(Cl)cc3)c2)CC1	0	0[1.91 µM]	-	0	?
Cc1ccccc1NC(=O)CSc1nnc(-c2ccccn2)o1	0	0	0	0	0
COc1cc(NC(=O)CN(c2cc(C)cc(C)c2)S(=O)(=O)c2c(C)noc2C)cc(OC)c1	0	0	0	?	18µM
COc1ccc(NC(=O)CSc2nncn2C)c([N+](=O)[O-])c1	0	0	0	0	0
O=S(=O)(c1ccccc1)c1nc(-c2ccccc2Cl)oc1NCCN1CCOCC1	0	0	0	?	?
COc1ccc(N2CCC(CNC(=O)Nc3ccc(Cl)cc3)C2)cc1 (configuration not stated)	0	?	0	18.4µM	?
CCOC(=O)C/C(=N\Nc1ncnc2ccccc12)c1ccccc1	6.3µM	6.3µM	0	?	?
O=C1S/C(=C\c2ccc(N3CCOCC3)o2)C(=O)N1c1ccccc1	?	0	0	8.2µM	1.6µM
CCCCCCCNC1=CC(=O)CC(c2ccccc2)C1 (configuration not stated)	?	?	0	5.8µM	6.5µM
CCC1(c2ccc(O)cc2)NC(=O)NC1=O (configuration not stated)	0	0	0	-	-
COCCNC(=O)C(Cc1c[nH]c2ccccc12)NC(=O)OCc1ccccc1 (configuration not stated)	0	0	-	0	0
COc1ccccc1NC(=S)N/N=C/c1cccc(C)c1	1.3µM	0.89µM	0	?	?
CCOC(=O)CSc1nc2ccccc2c(=O)n1CC1CCC(C(=O)NCc2ccco2)CC1 (configuration not stated)	0	0	0	23µM	?
COc1ccc(OC)c(-c2ccccc2/C=N/NS(=O)(=O)c2ccc(C)cc2)c1	0[10 µM]	0[10 µM]	0[21 µM]	-	-
CCCCNC(=O)C(C1CCCCC1)N(CCN(C)C)C(=O)CCCN1C(=O)NC(c2ccc(-c3ccccc3)cc2)C(C(=O)OCc2ccccc2)=C1C (configuration not stated)	-	-	0	-	-
Cc1cc2oc(C(=O)N(Cc3ccccc3)C3CCS(=O)(=O)C3)c(C)c2cc1C (configuration not stated)	0	0	0	16.4µM	25.9µM
CC1(C(=O)NCc2ccc(F)c(F)c2)Cc2c(-c3cccc(C(F)(F)F)c3)ccnc2O1 (configuration not stated)	-	-	-	16.4µM	16.4µM
CCc1ccc2c(CN3CCc4cc(OC)c(OC)cc4C3)cc(=O)oc2c1	?	0	0	23µM	?
O=C(CSc1nc(-c2ccccc2)c(-c2ccccc2)o1)N1CCOCC1	0	0	0	16µM	29µM
CCc1nc2ccc(C(=O)NCCOc3ccc(OC)cc3)cn2c1N(CC)CCN(C)C	-	-	-	0	0
CCNc1nc(-c2ccc(OC(F)F)cc2)c(C)s1	0	11.2µM	0	0	?
Nc1nc(SCc2ccccc2)c2[nH]cnc2n1	0	0	0	0	0
COc1ccc(C(=O)CNC2=NCCC2)cc1	0	0	0	0	0
COc1ccc(-c2nc3ccccc3o2)cc1NC(=O)c1ccc(OCC(C)C)cc1	-	-	0	?	?
Cc1cc(C)c2oc(C(=O)Nc3ccc(S(=O)(=O)N4CCCC(C)C4)cc3)cc(=O)c2c1 (configuration not stated)	0	0	0	?	15µM
SMILES	VP16 counter	RORgamma inh	TDP1 block	DT40 TDP1 no CPT	DT40 TDP1 CPT
COc1ccc(CC(=O)Nc2nc3c(s2)CC(C)CC3)cc1 (configuration not stated)	-	-	0	?	?
O=C(NCC(c1cccnc1)N1CCOCC1)C(=O)Nc1ccc(Cl)cc1 (configuration not stated)	-	-	0	?	?
CCOc1cccc2cc(C(=O)Oc3ccc(OC)cc3)c(=O)oc12	?	0	-	0	0
O=C(NCc1ccccn1)c1nn(-c2ccccc2F)nc1CO	-	-	0	0	?
COC(=O)CC(NC(=O)c1ccc(C)cc1)c1ccc2c(c1)OCO2 (configuration not stated)	0	0	0	0	0
CC1=C(C(=O)N2CCOCC2)CC(CC(=O)NCC2CCCCC2)C(=O)N1Cc1ccc(C(C)(C)C)cc1 (configuration not stated)	-	-	-	?	18.4µM
CC1=C(C(=O)N2CCCCCC2)CC(CC(=O)NC(c2ccccc2)c2ccccc2)C(=O)N1CCC1=CCCCC1 (configuration not stated)	-	-	-	16µM	21µM
CCc1nc2c(OCCOc3ccc(F)cc3)cccn2c1N(C)C(=O)c1ccc(C)cc1	-	-	-	15µM	?
COCc1nnc(NC(=O)c2ccc(S(=O)(=O)N(C)c3ccccc3)cc2)o1	2.51µM	1.58µM	0	?	16.4µM
Cc1nc(CN(C)c2ncnc3cc(-c4ccc5c(c4)OCO5)ccc23)cs1	-	-	0	-	-
Cc1oc(-c2ccccc2F)nc1CN1CCC(C(=O)NC2CCCCCCC2)CC1	0	0	0	23.1µM	?
COC(=O)COc1ccc(S(=O)(=O)NCc2ccncc2)cc1	2.82µM	?	0	9.2µM	4.11µM
Cc1c(NC(=O)CSc2nnc(-c3ccccc3F)o2)c(=O)n(-c2ccccc2)n1C	-	-	-	0	0
CC(C)c1ccccc1N1CC(C(=O)O)CC1=O (configuration not stated)	0	0	0	0	0
COc1ccc(OC)c(CCNC(=O)c2cnn(-c3ccccc3)c2C2CCN(C(=O)OC(C)(C)C)CC2)c1	-	-	0	23µM	13µM
Cc1ccc(-n2cc3c(-c4cccc(Br)c4)nnc(C)c3n2)cc1	0	0	0	?	26µM
CCOC(=O)C1=CCN(S(=O)(=O)c2ccccc2F)C1c1ccccc1 (configuration not stated)	-	-	-	16µM	?
Cc1ccc(Cn2c(CNC(=O)c3ccccc3Br)nc3cccnc32)cc1	-	-	0	16µM	?
CC(=O)Nc1ccc(NS(=O)(=O)c2cc3c4c(c2)CC(=O)N4CCC3)cc1	-	-	0	0	0
Cc1ccc(COc2ccc(CNCCCN3CCCCCC3=O)cc2)cc1	0	0	-	18µM	?
O=C(NC1CCCC1)C(c1ccccc1)N(Cc1ccc(F)cc1)C(=O)c1csnn1 (configuration not stated)	0	0	-	0	0
O=C(CSc1nnnn1-c1ccc2c(c1)OCO2)NCc1ccccc1	0	0	0	15µM	15µM
Cn1c(=O)oc2cc(S(=O)(=O)Nc3ccc(Cl)cc3)ccc21	0	?	-	0	0
Cc1ccc(/C=C2/Sc3ccc(C(=O)NCc4ccccn4)cc3NC2=O)cc1	0	?	32µM	0	?
COC(=O)c1ccc(C)c(NC(=O)CCc2ccc(OC)cc2)c1	0	0	0	0	0
CCCCNc1c2c(nc3c(-c4ccccc4)c(C)nn13)CCC2	0	0	0	29µM	21µM
CCn1nc(C)c(C(=O)Nc2cc(Oc3cc(C)cc(C)c3)cc([N+](=O)[O-])c2)c1C	0	?	0	21µM	?
